According to PMC5836133, “The intracellular immune receptor Rx1 regulates the DNA-binding activity of a Golden2-like transcription factor”:
Over roughly 16,000 sequences, “e-score” has its median near -0.044; the highest 2% begin near 0.38. The sample holds the highest values, similar sequences and a random draw of the others, so the mix is not that of the screen.

Biological target: T1, GST-NbGlk1(82-244) (Nicotiana benthamiana)
T1 chain: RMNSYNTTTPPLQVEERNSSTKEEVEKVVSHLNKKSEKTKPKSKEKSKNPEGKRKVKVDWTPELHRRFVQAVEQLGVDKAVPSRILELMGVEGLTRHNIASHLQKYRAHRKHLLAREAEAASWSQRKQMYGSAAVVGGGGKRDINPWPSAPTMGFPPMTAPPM
Test: protein-binding microarray; NbGlk1 is a Golden2-like transcription factor of Nicotiana benthamiana; high values mean tight binding
Settings: protein: recombinant; tags: GST (pTH6838); dsDNA, one strand shown

Sequence	binding signal [E-score]
ATCGATAC	0.245 ± 0.0652
CAATTCCC	0.217 ± 0.0511
ATATGCAT	0.219 ± 0.0814
AATCCGCT	0.388 ± 0.0352
ATCCGTGA	0.236 ± 0.116
AGCGATTC	0.253 ± 0.0595
AGAATAAT	0.206 ± 0.0577
ATCTGTAG	0.3 ± 0.055
AAATCGAT	0.336 ± 0.0651
ATCTTCGC	0.237 ± 0.0198
AATCAAGA	0.308 ± 0.0329
AATCGGCA	0.245 ± 0.0624
ATTCGCTC	0.231 ± 0.0553
AACGGATT	0.392 ± 0.0181
AGATCTAA	0.303 ± 0.0304
ATCTGTTG	0.301 ± 0.07
AATTCCCC	0.225 ± 0.0402
AAATCTTG	0.4213 ± 0.00314
AAAATCCG	0.446 ± 0.00893
AATAGAAT	0.2556 ± 0.00204
ATTTGCCA	0.358 ± 0.051
AGTCAGAT	0.208 ± 0.0487
ATTCTCCA	0.31 ± 0.0567
ATCCGGAG	0.233 ± 0.0472
ATCTTTGG	0.304 ± 0.0128

Sequence	binding signal [E-score]
AAATATTA	0.313 ± 0.0186
ATCCTACA	0.298 ± 0.0179
ATTACACG	0.268 ± 0.0173
ACGAATCG	0.283 ± 0.0452
AGATCCCT	0.298 ± 0.00953
AAATAGAT	0.264 ± 0.0472
AAATCGGT	0.325 ± 0.0221
AAATAAAT	0.24 ± 0.102
AAATCCAC	0.43 ± 0.0323
AGTAATCG	0.296 ± 0.00931
ATCTGCTG	0.291 ± 0.0162
AATGATAT	0.224 ± 0.0384
AAAATTCC	0.201 ± 0.0158
AGATTCAC	0.289 ± 0.0335
ATATATTC	0.281 ± 0.0514
AATCTGCA	0.414 ± 0.00858
ACGAAGAT	0.31 ± 0.00598
ACAAATCA	0.262 ± 0.0406
AAAACTTA	0.223 ± 0.0511
AAATTCGC	0.284 ± 0.0251
ATTCCCCC	0.37 ± 0.0231
ATCCCACA	0.234 ± 0.0752
ATGGAATC	0.385 ± 0.0354
ATCCGTTG	0.233 ± 0.0162
ATTTTGCA	0.238 ± 0.0203

Sequence	binding signal [E-score]
AAGGTAAT	0.217 ± 0.0574
ATCCCAAT	0.201 ± 0.0789
ATTTTGGG	0.2605 ± 0.000343
AAATCATA	0.343 ± 0.0134
AGAAAATC	0.4794 ± 0.0015
AAATCGTG	0.365 ± 0.0286
ATCCGGTG	0.295 ± 0.0985
AAATTACC	0.252 ± 0.0504
ATATCCTC	0.402 ± 0.00645
ACTCGTAA	0.247 ± 0.062
AATGAGAT	0.312 ± 0.0605
AAGATCGT	0.291 ± 0.0157
ATTCTTTA	0.258 ± 0.0767
AAATATTC	0.306 ± 0.0275
CAGATCTG	0.38 ± 0.0481
ACGAATCT	0.403 ± 0.0288
AATCTCGA	0.436 ± 0.00491
AAATCCGG	0.441 ± 0.0267
AATCGACT	0.263 ± 0.0439
AATATAAA	0.254 ± 0.107
CAAATCAC	0.272 ± 0.0674
ATTACTCA	0.208 ± 0.0879
AATCAATC	0.25188 ± 0.000161
AAATCGTC	0.354 ± 0.0288
AAAGCAAT	0.27 ± 0.0827

Sequence	binding signal [E-score]
ATCTTGTA	0.28 ± 0.00362
AAGAAATA	0.222 ± 0.0864
ATTACGTG	0.343 ± 0.0114
AGCAAGAT	0.309 ± 0.0213
ATACAGAA	0.221 ± 0.0562
AATCTCAT	0.4204 ± 0.00133
AAACGGAT	0.245 ± 0.00295
ATCGTCTA	0.208 ± 0.048
AAGATCAT	0.214 ± 0.0212
ATTTCCAA	0.36 ± 0.0335
AGAATCAG	0.39 ± 0.0152
ATTTCCCG	0.3088 ± 0.000826
ATACCGCA	0.211 ± 0.101
AATCTTAA	0.411 ± 0.0114
ATAGATTG	0.327 ± 0.0261
AAATCACA	0.349 ± 0.00405
AACGTATA	0.225 ± 0.0359
ATCTGCAA	0.317 ± 0.0136
AAAATCGA	0.381 ± 0.0174
AGAGAGAT	0.241 ± 0.0533
ATTACGTA	0.354 ± 0.0309
AGATATGC	0.415 ± 0.012
ATCTCCGG	0.318 ± 0.0623
ATATCTAA	0.417 ± 0.0517
AGATACGG	0.372 ± 0.019

Sequence	binding signal [E-score]
AATCGGAT	0.357 ± 0.0422
AAATCGCC	0.322 ± 0.0236
AAGATCTT	0.399 ± 0.0153
ACAGATAC	0.276 ± 0.00718
AATCCATT	0.38 ± 0.039
AAATCTAC	0.441 ± 0.0198
ACAAAATA	0.293 ± 0.102
AATCTAGA	0.452 ± 0.018
ATCCCCGC	0.2 ± 0.0376
AATAAGAT	0.3 ± 0.0136
AACATAAT	0.233 ± 0.0831
AAAGAAAT	0.26 ± 0.02
ATCCGCTA	0.353 ± 0.0323
AGCGGATA	0.27 ± 0.022
AAATCAGA	0.315 ± 0.029
AGAATCGA	0.342 ± 0.0111
AAAATCAG	0.381 ± 0.0189
AATCAGAT	0.341 ± 0.0502
AAGATCCG	0.332 ± 0.0135
ACGATTGC	0.345 ± 0.0699
AGATCTGC	0.411 ± 0.029
ATTGCGTA	0.367 ± 0.0361
AATATTAG	0.209 ± 0.0412
AAATTCTA	0.245 ± 0.0867
AAAATCGT	0.39 ± 0.0061

Sequence	binding signal [E-score]
AATCAAAA	0.296 ± 0.0471
AGTAAATC	0.241 ± 0.0671
ATCTAGAC	0.287 ± 0.00928
ATGATTCC	0.306 ± 0.0505
ATTTGTTA	0.237 ± 0.0814
ATATCACG	0.347 ± 0.0113
AGAAATAT	0.3621 ± 0.00196
ATTTTTAA	0.221 ± 0.0275
ACAGTATC	0.304 ± 0.0326
AAAAATCT	0.4495 ± 0.00385
AAGCAAAT	0.207 ± 0.0438
ACCGCAAT	0.302 ± 0.00387
AATCTCTC	0.368 ± 0.0262
AACAGATT	0.426 ± 0.00502
ATATCGGC	0.354 ± 0.0162
ATTGCGAG	0.24 ± 0.0521
AAGGAGAT	0.261 ± 0.0685
AATCTAGG	0.4332 ± 0.00364
AAAGATCG	0.278 ± 0.0495
ATCATAGA	0.214 ± 0.00111
ATTCTGGA	0.248 ± 0.0551
CAGATTTC	0.4864 ± 0.00115
AGATCGTA	0.283 ± 0.0295
ATTTCGCA	0.279 ± 0.0966
ATCCTCGC	0.205 ± 0.0887

Sequence	binding signal [E-score]
CAGAATCC	0.447 ± 0.0238
AGATTCCC	0.493 ± 0.00512
AATCTCCA	0.389 ± 0.05
ATATTCCA	0.326 ± 0.0114
ACGAGAAT	0.31 ± 0.0433
ATTTTTTG	0.315 ± 0.021
ATCGCGAG	0.33 ± 0.00694
ATTTCGGG	0.27 ± 0.0618
ATTCCCGG	0.283 ± 0.0331
AACGAAAT	0.344 ± 0.0502
ATCTGCGC	0.317 ± 0.0626
ACATATCG	0.226 ± 0.0607
AATCCCAC	0.318 ± 0.0378
AATTGCGC	0.227 ± 0.0136
ATTACCGC	0.289 ± 0.0145
AATCTCTA	0.3774 ± 0.00278
ATAGATTA	0.339 ± 0.0049
AGATTGTC	0.3936 ± 0.00333
AGGGTAAT	0.262 ± 0.0657
AATCCAGG	0.415 ± 0.00511
AAAATCCA	0.454 ± 0.016
ATTCTTAG	0.253 ± 0.0124
